{"source": "the supplement of paper PMC6411743", "experiment_in_all_cases": "NP40-soluble protein abundance relative to vehicle (solubility fold change) (ratio); higher = more soluble protein in presence of AMP-PNP", "key": {"KIAA0319L": {"target": "T1, KIAA0319L (UniProt Q8IZA0)", "T1 sequence (whole entry)": "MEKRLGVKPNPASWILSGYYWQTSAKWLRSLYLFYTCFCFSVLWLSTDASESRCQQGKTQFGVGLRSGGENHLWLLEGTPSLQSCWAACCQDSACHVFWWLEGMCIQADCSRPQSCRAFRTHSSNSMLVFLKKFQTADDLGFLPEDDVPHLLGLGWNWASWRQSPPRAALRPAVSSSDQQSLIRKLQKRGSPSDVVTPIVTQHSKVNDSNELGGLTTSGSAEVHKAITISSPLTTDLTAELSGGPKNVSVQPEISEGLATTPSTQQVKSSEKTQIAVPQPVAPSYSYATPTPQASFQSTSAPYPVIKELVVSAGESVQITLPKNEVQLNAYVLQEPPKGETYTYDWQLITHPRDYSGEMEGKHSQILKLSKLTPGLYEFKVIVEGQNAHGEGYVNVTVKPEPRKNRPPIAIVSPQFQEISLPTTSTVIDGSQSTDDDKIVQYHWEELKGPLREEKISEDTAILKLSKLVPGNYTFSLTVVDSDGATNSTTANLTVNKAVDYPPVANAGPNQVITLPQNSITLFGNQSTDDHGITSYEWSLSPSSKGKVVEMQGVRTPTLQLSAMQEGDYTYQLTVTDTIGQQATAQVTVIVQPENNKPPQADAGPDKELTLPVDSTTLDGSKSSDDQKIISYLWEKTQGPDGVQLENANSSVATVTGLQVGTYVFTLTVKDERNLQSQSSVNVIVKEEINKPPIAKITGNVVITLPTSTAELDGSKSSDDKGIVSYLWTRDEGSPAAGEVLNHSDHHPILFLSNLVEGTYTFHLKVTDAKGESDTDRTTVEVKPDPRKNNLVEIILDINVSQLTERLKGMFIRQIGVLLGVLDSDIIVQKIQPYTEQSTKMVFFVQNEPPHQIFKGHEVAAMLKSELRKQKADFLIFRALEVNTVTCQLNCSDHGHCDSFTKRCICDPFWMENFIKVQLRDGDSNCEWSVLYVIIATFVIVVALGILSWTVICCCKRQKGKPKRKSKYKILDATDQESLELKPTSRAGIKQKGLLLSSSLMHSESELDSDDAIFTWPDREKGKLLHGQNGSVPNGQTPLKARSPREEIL", "procedure,_shortened": "(§1)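 Jurkat crude lysate prepared with a Dounce homogeniser was treated at eight concentrations spanning 0.1 to 10 mM, 10 min at room temperature then 3 min at 37 °C. Solubilisation with 0.8% NP40 and benzonase and ultracentrifugation preceded TMT labelling of the supernatant for LC-MS/MS. Fold change against the detergent-processed vehicle was determined per replicate from vsn-normalised intensities, across three independent experiments.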"}, "NUFIP2": {"target": "T2, NUFIP2 (UniProt Q7Z417)", "T2 sequence (whole entry)": "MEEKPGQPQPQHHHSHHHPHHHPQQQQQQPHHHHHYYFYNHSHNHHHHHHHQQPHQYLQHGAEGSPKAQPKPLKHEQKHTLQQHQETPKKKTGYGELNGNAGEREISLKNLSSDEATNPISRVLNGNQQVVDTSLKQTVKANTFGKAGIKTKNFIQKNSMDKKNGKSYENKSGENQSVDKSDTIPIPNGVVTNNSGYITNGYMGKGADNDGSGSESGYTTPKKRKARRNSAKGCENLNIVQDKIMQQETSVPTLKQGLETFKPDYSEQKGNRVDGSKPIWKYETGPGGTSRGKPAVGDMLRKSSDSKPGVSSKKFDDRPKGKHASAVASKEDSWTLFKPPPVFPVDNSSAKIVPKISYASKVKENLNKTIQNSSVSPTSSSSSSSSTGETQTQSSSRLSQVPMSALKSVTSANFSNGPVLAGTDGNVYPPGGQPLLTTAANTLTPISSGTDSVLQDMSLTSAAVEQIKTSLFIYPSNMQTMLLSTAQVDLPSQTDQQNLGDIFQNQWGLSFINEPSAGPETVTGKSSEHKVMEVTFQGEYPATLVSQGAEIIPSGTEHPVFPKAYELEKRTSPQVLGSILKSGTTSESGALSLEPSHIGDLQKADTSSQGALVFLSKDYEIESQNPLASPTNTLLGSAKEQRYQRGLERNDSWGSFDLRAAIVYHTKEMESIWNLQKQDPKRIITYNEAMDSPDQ", "procedure,_shortened": "as §1"}, "PINX1": {"target": "T3, PINX1 (UniProt Q96BK5)", "T3 sequence (whole entry)": "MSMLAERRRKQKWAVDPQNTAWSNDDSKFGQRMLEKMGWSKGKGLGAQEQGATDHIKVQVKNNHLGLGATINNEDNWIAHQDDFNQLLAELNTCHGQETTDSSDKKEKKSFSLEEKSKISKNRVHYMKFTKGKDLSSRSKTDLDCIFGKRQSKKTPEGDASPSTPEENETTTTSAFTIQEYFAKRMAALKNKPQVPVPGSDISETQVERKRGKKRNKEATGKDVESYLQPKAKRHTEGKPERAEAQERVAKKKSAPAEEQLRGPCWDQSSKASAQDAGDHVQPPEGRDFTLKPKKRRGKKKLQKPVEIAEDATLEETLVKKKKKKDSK", "procedure,_shortened": "as §1"}, "TTF1": {"target": "T4, TTF1 (UniProt Q15361)", "T4 sequence (whole entry)": "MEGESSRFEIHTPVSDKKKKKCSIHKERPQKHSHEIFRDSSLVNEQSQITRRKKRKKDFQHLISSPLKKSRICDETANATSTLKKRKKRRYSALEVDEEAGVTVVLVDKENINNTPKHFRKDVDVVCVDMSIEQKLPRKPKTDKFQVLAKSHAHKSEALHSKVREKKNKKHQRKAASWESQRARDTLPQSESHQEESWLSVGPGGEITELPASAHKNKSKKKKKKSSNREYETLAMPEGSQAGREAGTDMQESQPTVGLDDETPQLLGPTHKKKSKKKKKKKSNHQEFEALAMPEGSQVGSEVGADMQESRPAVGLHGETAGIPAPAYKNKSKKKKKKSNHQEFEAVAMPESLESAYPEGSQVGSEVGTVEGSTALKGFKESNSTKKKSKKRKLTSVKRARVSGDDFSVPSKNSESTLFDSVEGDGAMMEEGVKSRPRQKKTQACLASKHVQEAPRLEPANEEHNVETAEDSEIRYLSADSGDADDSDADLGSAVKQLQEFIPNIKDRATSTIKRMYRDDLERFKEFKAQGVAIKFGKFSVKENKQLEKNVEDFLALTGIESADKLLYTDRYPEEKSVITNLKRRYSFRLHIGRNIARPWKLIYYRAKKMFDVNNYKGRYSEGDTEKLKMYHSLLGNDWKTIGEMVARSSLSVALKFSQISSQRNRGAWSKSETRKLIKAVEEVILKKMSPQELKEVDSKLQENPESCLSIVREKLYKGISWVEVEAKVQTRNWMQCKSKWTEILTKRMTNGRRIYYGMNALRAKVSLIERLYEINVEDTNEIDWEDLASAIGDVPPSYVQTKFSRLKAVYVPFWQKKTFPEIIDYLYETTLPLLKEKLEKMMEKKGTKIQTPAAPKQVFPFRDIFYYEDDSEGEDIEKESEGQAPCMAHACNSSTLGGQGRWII", "procedure,_shortened": "as §1"}, "UniProt Q147X3|Q147X3-2": {"target": "T5, UniProt Q147X3|Q147X3-2", "T5 sequence (whole entry)": "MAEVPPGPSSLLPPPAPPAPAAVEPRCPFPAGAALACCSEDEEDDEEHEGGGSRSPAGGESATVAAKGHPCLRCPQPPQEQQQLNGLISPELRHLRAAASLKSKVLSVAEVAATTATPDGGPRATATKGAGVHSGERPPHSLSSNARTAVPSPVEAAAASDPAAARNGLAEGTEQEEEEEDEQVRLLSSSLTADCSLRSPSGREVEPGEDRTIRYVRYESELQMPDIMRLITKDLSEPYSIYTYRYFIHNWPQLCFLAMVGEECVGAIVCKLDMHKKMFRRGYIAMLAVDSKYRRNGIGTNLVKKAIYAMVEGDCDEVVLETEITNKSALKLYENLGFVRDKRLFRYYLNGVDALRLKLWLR", "procedure,_shortened": "as §1"}}, "note": "± gives the standard deviation of the averaged measurements. Targets with the largest changes are over-represented here; the source holds about 6,200 in all.", "data": [{"compound": "Nc1ncnc2c1ncn2[C@@H]1O[C@H](COP(=O)(O)OP(=O)(O)NP(=O)(O)O)[C@@H](O)[C@H]1O", "note": "[adenylyl imidodiphosphate]", "values": [{"measurement": "NP40-soluble protein abundance", "setting": "KIAA0319L; concentration: 1mM", "value": "1.01 ± 0.014"}, {"measurement": "NP40-soluble protein abundance", "setting": "KIAA0319L; concentration: 2mM", "value": "1.03 ± 0.033"}, {"measurement": "NP40-soluble protein abundance", "setting": "KIAA0319L; concentration: 4mM", "value": "0.977 ± 0.025"}, {"measurement": "NP40-soluble protein abundance", "setting": "KIAA0319L; concentration: 6mM", "value": "0.969 ± 0.034"}, {"measurement": "NP40-soluble protein abundance", "setting": "KIAA0319L; concentration: 8mM", "value": "0.976 ± 0.017"}, {"measurement": "NP40-soluble protein abundance", "setting": "KIAA0319L; concentration: 10mM", "value": "0.9945 ± 0.0054"}, {"measurement": "NP40-soluble protein abundance", "setting": "NUFIP2; concentration: 1mM", "value": "1.11 ± 0.029"}, {"measurement": "NP40-soluble protein abundance", "setting": "NUFIP2; concentration: 2mM", "value": "1.22 ± 0.066"}, {"measurement": "NP40-soluble protein abundance", "setting": "NUFIP2; concentration: 4mM", "value": "1.24 ± 0.023"}, {"measurement": "NP40-soluble protein abundance", "setting": "NUFIP2; concentration: 6mM", "value": "1.26 ± 0.14"}, {"measurement": "NP40-soluble protein abundance", "setting": "NUFIP2; concentration: 8mM", "value": "1.27 ± 0.14"}, {"measurement": "NP40-soluble protein abundance", "setting": "NUFIP2; concentration: 10mM", "value": "1.37 ± 0.12"}, {"measurement": "NP40-soluble protein abundance", "setting": "PINX1; concentration: 1mM", "value": "1.15 ± 0.053"}, {"measurement": "NP40-soluble protein abundance", "setting": "PINX1; concentration: 2mM", "value": "1.27 ± 0.034"}, {"measurement": "NP40-soluble protein abundance", "setting": "PINX1; concentration: 4mM", "value": "1.36 ± 0.09"}, {"measurement": "NP40-soluble protein abundance", "setting": "PINX1; concentration: 6mM", "value": "1.51 ± 0.057"}, {"measurement": "NP40-soluble protein abundance", "setting": "PINX1; concentration: 8mM", "value": "1.59 ± 0.083"}, {"measurement": "NP40-soluble protein abundance", "setting": "PINX1; concentration: 10mM", "value": "1.8 ± 0.079"}, {"measurement": "NP40-soluble protein abundance", "setting": "TTF1; concentration: 1mM", "value": "0.967 ± 0.024"}, {"measurement": "NP40-soluble protein abundance", "setting": "TTF1; concentration: 2mM", "value": "0.963 ± 0.024"}, {"measurement": "NP40-soluble protein abundance", "setting": "TTF1; concentration: 4mM", "value": "0.957 ± 0.025"}, {"measurement": "NP40-soluble protein abundance", "setting": "TTF1; concentration: 6mM", "value": "0.96 ± 0.046"}, {"measurement": "NP40-soluble protein abundance", "setting": "TTF1; concentration: 8mM", "value": "0.912 ± 0.02"}, {"measurement": "NP40-soluble protein abundance", "setting": "TTF1; concentration: 10mM", "value": "0.949 ± 0.045"}, {"measurement": "NP40-soluble protein abundance", "setting": "UniProt Q147X3|Q147X3-2; concentration: 1mM", "value": "0.992 ± 0.016"}, {"measurement": "NP40-soluble protein abundance", "setting": "UniProt Q147X3|Q147X3-2; concentration: 2mM", "value": "0.971 ± 0.025"}, {"measurement": "NP40-soluble protein abundance", "setting": "UniProt Q147X3|Q147X3-2; concentration: 4mM", "value": "1.01 ± 0.059"}, {"measurement": "NP40-soluble protein abundance", "setting": "UniProt Q147X3|Q147X3-2; concentration: 6mM", "value": "1.03 ± 0.046"}, {"measurement": "NP40-soluble protein abundance", "setting": "UniProt Q147X3|Q147X3-2; concentration: 8mM", "value": "0.99 ± 0.023"}, {"measurement": "NP40-soluble protein abundance", "setting": "UniProt Q147X3|Q147X3-2; concentration: 10mM", "value": "1 ± 0.025"}]}]}
